The values below come from PubChem BioAssay.

Active and inactive are the calls of the source.

Assay [1] deals with Albumin (Bos taurus) (UniProt P02769). The experiment in a line: compounds binding labelled BSA control protein – biochemical, small-molecule microarray, Alexa647 label, 635/667 nm fluorescence, artefact control for SMM control protein annotation, profiling panel (AID 1118).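 Also: score merges 667 nm emission intensity and signal-to-noise per printed compound spot.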 To be noted: BSA-A647 binding, fluorescence 635 nm, higher = more signal.
Assay [2] can be described thus: probe aXIP binding to arrayed compounds – biochemical, NeuroSMM set, 635/667 nm fluorescence, primary screen (AID 1119).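 Also: probe is the protein aXip251-270 applied at 1 µg/mL to compound-printed slides; binding of probe to printed compounds measured as 667 nm fluorescence plus signal to noise.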 To be noted: small-molecule microarray, higher = more signal, called active from +8 up or from −8 down.
Assay [3] in a line: probe aNOTCH3 binding on compound microarray – biochemical, small-molecule microarray, 635/667 nm fluorescence, primary screen (AID 1120).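 Also: probe is a biotin-tagged antibody raised against NOTCH3 rather than NOTCH3 protein; score merges spot fluorescence near 667 nm with spot signal to noise.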 The following applies: higher = more signal.
Assay [4] can be described thus: probe aNOTCH2 binding on compound microarray – biochemical, small-molecule microarray, 635/667 nm fluorescence, primary screen (AID 1121).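 Also: score merges feature fluorescence read at 667 nm with its signal to noise.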 The following applies: higher = more signal.
Assay [5] concerns the target Carbonic anhydrase 2 (Homo sapiens) (UniProt P00918). The experiment in a line: compounds binding carbonic anhydrase 2 – biochemical, small-molecule microarray, Alexa647-labelled CAII, profiling panel (AID 1122). The following applies: CAII-A647 binding fluorescence, higher = more signal.
The nature of assay [6]: COS7 lysate on small-molecule microarray, probe aHis, 635 nm (AID 1123).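 Also: z-score combines 667nm fluorescence intensity with signal-to-noise per printed compound spot.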 To be noted: COS7 cell lysate, fluorescence, higher = more signal.
Assay [7] is described as follows: probe aLAP1 signal on lysate-treated microarray – cell lysate, small-molecule microarray, COS7 lysate, primary screen (AID 1124).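 Also: lysate comes from COS7 cells expressing LAP1 and is applied at 0.3 µg/mL; score merges spot fluorescence near 667 nm with signal-to-noise over triplicate slides.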 The following applies: probe aLAP1, fluorescence, higher = more signal.
The test system of assay [8] is Sam68 (KHDRBS1). Kind of assay: compounds binding KHDRBS1 protein – biochemical, small-molecule microarray, 635 nm fluorescence, primary screen (AID 1125).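 Also: score merges 667 nm channel intensity with signal to noise over triplicate slides.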 The following applies: higher = more signal.
Assay [9] has as its system Chordin-like protein 2 (CHRDL2). Kind of assay: compounds binding chordin-like 2 – biochemical, small-molecule microarray, 635 nm fluorescence, primary screen (AID 1126).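 Also: printed compound slides probed with Chrdl2 protein at 4 µg/mL for 1 h at 4 C; score merges 667 nm emission intensity with signal to noise over three replicate slides.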 The following applies: fluorescence 635 nm, higher = more signal.
Assay [10] has as its target Concanavalin-A (Canavalia ensiformis) (UniProt P02866). The experiment in a line: compounds binding concanavalin A lectin – biochemical, small-molecule microarray, Alexa647 label, 635 nm, artefact control for SMM control protein annotation, primary screen (AID 1127).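 Also: z combines 667 nm emission intensity with signal-to-noise across three replicate slides.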 To be noted: ConA-A647 binding fluorescence, higher = more signal.
Assay [11] is described as follows: compounds binding Alexa647 anti-His antibody – biochemical, small-molecule microarray, 635 nm fluorescence, artefact control for SMM control protein annotation, primary screen (AID 1128).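 Also: score merges feature fluorescence with signal-to-noise for each printed compound spot.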 To be noted: higher = more signal.
The subject of assay [12] is Human papillomavirus type 1a E7 protein (residues 1-88). Kind of assay: HPV1a E7 small-molecule binders, primary screen, biochemical, small-molecule microarray, residues 1-88, 635 nm (AID 1129). To be noted: small-molecule microarray binding, fluorescence 635 nm; higher = more signal.
Assay [13] addresses Focal adhesion kinase 1 (Homo sapiens) (UniProt Q05397). Kind of assay: PTK2 protein binding on printed compound slides – biochemical, small-molecule microarray, 635/667 nm fluorescence, BSA, DTT, primary screen (AID 1130).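 Also: composite of spot emission at 667 nm and signal to noise over triplicate slides.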 To be noted: 635 nm fluorescence, higher = more signal.
In assay [14] the test system is Fibrinogen (Alexa647-labelled). Kind of assay: Alexa647-fibrinogen binding to printed small molecules – biochemical, small-molecule microarray, 635/667 nm fluorescence, artefact control for SMM control-protein annotation, profiling panel (AID 1131).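 Also: z-score merges 667 nm fluorescence with per-spot signal-to-noise over triplicate slides.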 The following applies: fibrinogen-A647 binding fluorescence, higher = more signal.
Assay [15] addresses Follistatin (Homo sapiens) (UniProt P19883). The experiment in a line: FST protein binding to printed compounds – biochemical, small-molecule microarray, 635/667 nm fluorescence, primary screen (AID 1132). To be noted: 635 nm fluorescence, higher = more signal.
Assay [16] concerns the target Fibroblast growth factor 2 (Homo sapiens) (UniProt P09038). Kind of assay: basic fibroblast growth factor binding to printed compounds – biochemical, small-molecule microarray, 635/667 nm fluorescence, primary screen (AID 1133). To be noted: FGF2, fluorescence 635/667, higher = more signal.
Assay [17] can be described thus: JC-1 mitochondrial potential readout, lung cancer cells – cell-based, A549, JC-1 fluorescence, basal, 24 h, 100 nL, profiling panel (AID 1138).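 Also: A549 lung adenocarcinoma cells under basal conditions with no added stimulus; test concentration not given here.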 To be noted: higher = more signal.
Assay [18] concerns Lefty1. Kind of assay: Lefty1 protein binding to printed compounds – biochemical, small-molecule microarray, 635/667 nm fluorescence, primary screen (AID 1139). To be noted: fluorescence 635/667, higher = more signal.
Assay [19] deals with wheat germ agglutinin (Triticum aestivum), Alexa647-labelled. The experiment in a line: Alexa647-WGA lectin binding to printed small molecules – biochemical, small-molecule microarray, 635/667 nm fluorescence, artefact control for SMM control-protein annotation, profiling panel (AID 1140).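 Also: score merges 667 nm feature emission with signal to noise over triplicate slides.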 To be noted: WGA-A647 binding, 635 nm fluorescence, higher = more signal.
Assay [20] has as its target Luciferin 4-monooxygenase (Photinus pyralis) (UniProt P08659). The experiment in a line: inhibition of purified Photinus pyralis luciferase – biochemical, luminescence, purified enzyme, 2006 set, primary screen (AID 1141).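 Also: cell-free assay with purified firefly luciferase at 100 ng per well in PBS; test concentration not given here.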 The following applies: purified firefly luciferase, SteadyGlo luminescence, 30 min; higher = more signal, called active from +8 up or from −8 down.

Chain of Follistatin (Homo sapiens) (P19883 whole entry, looked up): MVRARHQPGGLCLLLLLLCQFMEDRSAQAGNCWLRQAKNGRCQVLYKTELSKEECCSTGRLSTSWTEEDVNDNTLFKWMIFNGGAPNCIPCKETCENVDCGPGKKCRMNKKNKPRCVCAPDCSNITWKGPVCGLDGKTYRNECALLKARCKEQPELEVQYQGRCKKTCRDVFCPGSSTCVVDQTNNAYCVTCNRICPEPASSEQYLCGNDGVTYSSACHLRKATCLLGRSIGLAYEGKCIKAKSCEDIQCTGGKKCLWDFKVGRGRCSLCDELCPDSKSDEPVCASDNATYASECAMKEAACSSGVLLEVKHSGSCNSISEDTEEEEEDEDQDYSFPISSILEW
Chain of Albumin (Bos taurus) (P02769 whole entry, looked up): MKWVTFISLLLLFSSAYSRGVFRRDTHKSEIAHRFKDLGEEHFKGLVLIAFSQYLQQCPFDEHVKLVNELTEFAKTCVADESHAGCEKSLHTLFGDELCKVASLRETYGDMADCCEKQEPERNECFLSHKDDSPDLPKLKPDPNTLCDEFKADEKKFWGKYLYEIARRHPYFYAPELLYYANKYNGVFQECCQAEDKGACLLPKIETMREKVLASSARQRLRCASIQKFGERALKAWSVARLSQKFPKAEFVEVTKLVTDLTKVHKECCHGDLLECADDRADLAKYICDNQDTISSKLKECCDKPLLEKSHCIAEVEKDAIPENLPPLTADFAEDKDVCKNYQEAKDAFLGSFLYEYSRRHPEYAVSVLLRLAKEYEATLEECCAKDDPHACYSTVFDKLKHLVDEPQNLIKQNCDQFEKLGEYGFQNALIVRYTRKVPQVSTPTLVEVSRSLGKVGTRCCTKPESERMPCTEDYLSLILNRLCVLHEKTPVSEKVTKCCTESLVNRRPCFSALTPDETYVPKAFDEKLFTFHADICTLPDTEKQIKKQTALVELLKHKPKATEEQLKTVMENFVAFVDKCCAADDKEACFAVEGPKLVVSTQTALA
Chain of Luciferin 4-monooxygenase (Photinus pyralis) (P08659 whole entry, looked up): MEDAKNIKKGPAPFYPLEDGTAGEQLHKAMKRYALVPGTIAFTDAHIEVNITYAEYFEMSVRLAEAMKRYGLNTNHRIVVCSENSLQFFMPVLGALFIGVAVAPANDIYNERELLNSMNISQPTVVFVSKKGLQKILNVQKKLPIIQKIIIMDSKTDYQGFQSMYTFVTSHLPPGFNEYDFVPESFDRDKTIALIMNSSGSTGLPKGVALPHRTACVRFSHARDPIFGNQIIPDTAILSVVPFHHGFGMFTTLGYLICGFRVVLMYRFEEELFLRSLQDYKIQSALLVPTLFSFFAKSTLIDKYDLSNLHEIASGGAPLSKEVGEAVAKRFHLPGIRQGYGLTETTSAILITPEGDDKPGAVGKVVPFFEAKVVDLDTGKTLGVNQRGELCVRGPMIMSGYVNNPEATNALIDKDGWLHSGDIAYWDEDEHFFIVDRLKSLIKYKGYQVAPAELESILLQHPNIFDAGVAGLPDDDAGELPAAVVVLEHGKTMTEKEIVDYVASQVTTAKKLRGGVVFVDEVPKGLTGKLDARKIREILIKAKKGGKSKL
Chain of Focal adhesion kinase 1 (Homo sapiens) (Q05397 whole entry, looked up): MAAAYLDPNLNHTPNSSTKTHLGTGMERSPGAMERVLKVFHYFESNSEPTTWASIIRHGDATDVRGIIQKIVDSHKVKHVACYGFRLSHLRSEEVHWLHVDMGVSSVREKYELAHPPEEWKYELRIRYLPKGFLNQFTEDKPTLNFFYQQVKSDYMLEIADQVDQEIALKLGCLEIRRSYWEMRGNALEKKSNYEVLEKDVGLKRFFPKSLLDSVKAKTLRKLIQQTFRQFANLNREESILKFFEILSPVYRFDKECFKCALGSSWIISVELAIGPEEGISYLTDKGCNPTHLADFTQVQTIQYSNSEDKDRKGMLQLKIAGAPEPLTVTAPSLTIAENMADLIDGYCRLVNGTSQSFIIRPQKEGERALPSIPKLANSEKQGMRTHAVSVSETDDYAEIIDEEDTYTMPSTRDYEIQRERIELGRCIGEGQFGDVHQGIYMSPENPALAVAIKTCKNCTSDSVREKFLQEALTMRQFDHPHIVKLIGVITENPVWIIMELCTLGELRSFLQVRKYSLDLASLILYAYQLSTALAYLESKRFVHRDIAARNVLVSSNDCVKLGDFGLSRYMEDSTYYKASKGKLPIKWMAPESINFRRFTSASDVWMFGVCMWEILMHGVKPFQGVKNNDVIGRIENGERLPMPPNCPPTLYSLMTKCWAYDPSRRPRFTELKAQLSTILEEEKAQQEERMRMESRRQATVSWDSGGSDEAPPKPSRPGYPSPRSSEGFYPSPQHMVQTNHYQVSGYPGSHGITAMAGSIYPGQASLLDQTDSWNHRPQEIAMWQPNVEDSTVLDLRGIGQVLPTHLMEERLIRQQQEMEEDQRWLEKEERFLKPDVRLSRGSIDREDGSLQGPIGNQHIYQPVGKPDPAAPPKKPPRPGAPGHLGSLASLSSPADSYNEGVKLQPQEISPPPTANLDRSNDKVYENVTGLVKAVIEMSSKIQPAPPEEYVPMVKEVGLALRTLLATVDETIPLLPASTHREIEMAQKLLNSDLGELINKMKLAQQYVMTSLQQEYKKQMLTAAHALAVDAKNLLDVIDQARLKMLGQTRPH
Chain of Fibroblast growth factor 2 (Homo sapiens) (P09038 whole entry, looked up): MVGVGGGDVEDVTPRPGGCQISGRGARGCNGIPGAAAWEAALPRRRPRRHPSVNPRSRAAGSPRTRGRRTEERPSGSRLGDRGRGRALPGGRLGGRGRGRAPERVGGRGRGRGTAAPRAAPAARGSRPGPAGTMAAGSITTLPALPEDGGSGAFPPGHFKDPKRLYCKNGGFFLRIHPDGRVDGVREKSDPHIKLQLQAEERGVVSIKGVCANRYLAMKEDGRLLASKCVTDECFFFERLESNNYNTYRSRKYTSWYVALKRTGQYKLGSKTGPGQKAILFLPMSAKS
Chain of Concanavalin-A (Canavalia ensiformis) (P02866 whole entry, looked up): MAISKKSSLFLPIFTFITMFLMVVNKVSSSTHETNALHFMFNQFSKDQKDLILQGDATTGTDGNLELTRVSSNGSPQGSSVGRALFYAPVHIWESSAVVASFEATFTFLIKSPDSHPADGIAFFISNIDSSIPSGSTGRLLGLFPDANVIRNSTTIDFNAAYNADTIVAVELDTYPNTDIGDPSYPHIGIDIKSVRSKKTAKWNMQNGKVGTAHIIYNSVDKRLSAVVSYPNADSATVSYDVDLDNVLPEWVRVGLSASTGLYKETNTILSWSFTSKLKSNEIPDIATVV

With `O=C1C2C=CC(C(O)c3ccc(I)cc3)N(Nc3ccccc3)C2C(=O)N1c1ccccc1` (stereo not given), the composite z-score came to 0.778 in assay [1]; 0.273 in assay [3]; 0.11 in [4]; 0.738 in [5]; 2.87 in [6]; 0.635 in assay [7]. The composite z-score was 1.34 in assay [8]; -0.409 in assay [9]; 1.16 in [10]; 1.45 in [11]; 1.19 in assay [12]; 0.83 in assay [13]. Also, the composite z-score in assay [14] is 0.907; in assay [15] it was 0.862; in assay [16], 0.0891; in assay [18] it was -0.358; in [19], 1.44. The composite Z-score in assay [2] was 0.284 (inactive). The z-score in assay [17] is -0.0457; in assay [20], -0.102 (inactive).

Consider `NC(=O)[C@H]1[C@@H]2C(=O)O[C@@H](c3ccccc3)[C@@H](c3ccccc3)N2[C@@H](c2ccc(O)cc2)[C@]12C(=O)Nc1ccc(C#CC3=CCCCC3)cc12`, for which the composite z-score in [1] is 0.396; in assay [3], -0.0273; in assay [4] it was -0.156; in assay [5], 0.293; in [6], 2.13; in [7] it was 0.249. Further, the composite z-score is 0.662 in [8]; -0.758 in [9]; 0.565 in [10]; 2.5 in assay [11]; 1.2 in assay [12]; 0.985 in assay [13]. Further, the composite z-score is 0.587 in assay [14]; 0.959 in [15]; -0.004 in assay [16]; 0.542 in [18]; 0.548 in assay [19]. Further, the composite Z-score in assay [2] is 0.224 (inactive). Moreover, the results for the z-score in assay [17] and in assay [20] were -1.96 and -0.784 (inactive), respectively.

In the case of `CN1C(=O)C2C=CC(C(O)c3ccc(F)cc3)N(NC(=O)OC(C)(C)C)C2C1=O` (stereo not given), the composite z-score in assay [1] was 0.854; in assay [3] it was 0.0155; in [4], -0.0317; in assay [5], 0.695; in assay [6], 2.48; in assay [7], 0.215. Also, the composite z-score in assay [8] is 1.03; in [9] it was -1.3; in [10] it was 0.923; in assay [11], 0.322; in assay [12] it was 0.878; in [13], 0.22. Also, the composite z-score in assay [14] is 0.81; in [15] it was 0.344; in [16], -0.475; in assay [18], 0.0813; in assay [19] it was 0.381. Also, the composite Z-score in [2] was 0.134 (inactive). Moreover, the z-score in [17] is -0.946; in assay [20], -0.507 (inactive).

For `Cc1c(NC(=O)/C(C#N)=C/c2ccccc2Cl)c(=O)n(-c2ccccc2)n1C`, the composite z-score was 0.942 in [1]; -0.0048 in assay [3]; -0.011 in assay [4]; 0.704 in assay [5]; 1.08 in [6]; 0.237 in assay [7]. For the same compound, the composite z-score in assay [8] was 0.247; in assay [9], 0.107; in [10], 0.996; in assay [11] it was 0.228; in [12] it was 0.654; in assay [13] it was -0.0387. Besides, the composite z-score was 0.425 in [14]; 0.255 in [15]; -0.0318 in [16]; -0.0835 in [18]; 0.195 in [19]. The composite Z-score in assay [2] was -0.683 (inactive). Besides, the z-score in assay [17] was 0.886; in assay [20], -0.805 (inactive).

`CC(C)C[C@@H]1NC(=O)[C@@]23C(=O)N[C@@H](Cc4ccccc4)C2[C@H](C)[C@@]2(C)O[C@H]2C3/C=C/C/C=C\CNC(=O)[C@@H](C)NC1=O` (stereo not given in full): the composite z-score in assay [1] is 0.663; in [3] it was -0.251; in assay [4] it was -0.196; in [5], 0.449; in assay [6], -0.128; in [7], -0.217. The composite z-score in assay [8] was -0.604; in assay [9], 0.643; in assay [10], 0.075; in assay [11], -0.471; in assay [12] it was -0.522; in assay [13] it was -0.647. In addition, the composite z-score in assay [14] was -0.67; in assay [15] it was 0.418; in assay [16] it was 0.901; in assay [18] it was 0.709; in assay [19] it was 0.808. The composite Z-score in assay [2] was -0.106 (inactive). The z-score was 0.0204 in assay [17] and 0.757 (inactive) in assay [20].

For `CN(C)C(=O)[C@@]1(Cc2ccccc2N=[N+]=[N-])N=C(c2ccc(OCCCO)cc2)O[C@H]1c1ccccc1`, the composite z-score turned out to be 0.897 in [1]; 0.484 in assay [3]; 0.369 in assay [4]; 0.681 in assay [5]; 2.76 in assay [6]; 1.13 in assay [7]. The composite z-score in assay [8] was 1.31; in assay [9], -0.699; in assay [10], 1.18; in assay [11], 1.78; in assay [12], 1.25; in [13] it was 0.235. The composite z-score in assay [14] is 0.992; in [15], 1.15; in [16], 1.37; in [18], -0.442; in [19] it was 1.22. For the same compound, in [2], the composite Z-score was 2.37 (inactive). Besides, the z-score in assay [17] was -0.238; in [20], -2.17 (inactive).
